These results are taken from PubChem BioAssay.

The term AC50 denotes the concentration giving half of the maximal activity seen. As a reminder, the IC50 is the concentration that inhibits the measured activity by half. Broadly, the inhibition is the change of the read-out against control, counted positive when it falls.

The nature of assay [1]: growth inhibition of DIPG glioma cells, dose response, cell-based, SU-DIPG-XIII, MIPE4.0, CellTiter-Glo, qHTS (AID 1347061; cut-off not given, nearly all actives have AC50 up to about 37 µM;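 further: cells exposed to compound for 48 hours before readout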). As to conditions: SU-DIPG-XIII viability, CellTiter-Glo ATP luminescence. A general note: ATP-based viability assays read luminescence as a measure of living cells.
Assay [2] can be described thus: growth inhibition of DIPG glioma cells, dose response, cell-based, JHH-DIPG-1, MIPE4.0, CellTiter-Glo, qHTS (AID 1347062; cut-off not given, nearly all actives have AC50 up to about 27 µM;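 on AC50: cells exposed to compound for two days before readout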). As to conditions: JHH-DIPG-1 viability, CellTiter-Glo ATP luminescence.
Assay [3] can be described thus: growth inhibition of DIPG glioma cells, dose response, cell-based, SU-DIPG-IV, MIPE4.0, CellTiter-Glo, qHTS (AID 1347063; cut-off not given, nearly all actives have AC50 up to about 30 µM;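 further: compound exposure lasted 48 hours before the viability readout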). The note with it: SU-DIPG-IV viability, CellTiter-Glo ATP luminescence.
A short description of assay [4]: growth inhibition of DIPG glioma cells, dose response, cell-based, SU-DIPG-XIII, MIPE5.0, CellTiter-Glo, qHTS (AID 1347064; cut-off not given, nearly all actives have AC50 up to about 23 µM;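 on AC50: cells exposed to compound for 48 hours before the viability read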). As to conditions: SU-DIPG-XIII viability, CellTiter-Glo ATP luminescence.
The nature of assay [5]: viability loss in pontine glioma line – cell-based, SU-DIPG-XXV, MIPE5.0, CellTiter-Glo, qHTS, dose response (AID 1347065; cut-off not given, nearly all actives have AC50 up to about 26 µM;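 further: cells exposed to compound for 48 hours before ATP readout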). The note with it: CellTiter-Glo ATP luminescence.
Assay [6] in a line: SU-DIPG-VI glioma cell viability, MIPE4.0 library, CellTiter-Glo luminescence, qHTS (AID 1347066; cut-off not given, nearly all actives have AC50 up to about 30 µM;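 further: cells exposed to compound for 48 hours before readout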). The note with it: CellTiter-Glo ATP luminescence.
Assay [7] can be described thus: SU-DIPG-XXV glioma cell viability, MIPE5.0 library, qHTS (AID 1347068; cut-off not given, nearly all actives have IC50 up to about 30 µM;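 on IC50: cells exposed to compound for 48 hours before viability readout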). (In general: In qHTS, concentration-response curves come from the screen itself.)
Assay [8] can be described thus: JHH-DIPG-1 glioma cell viability, MIPE5.0 library, CellTiter-Glo luminescence, qHTS (AID 1347067; cut-off not given, nearly all actives have AC50 up to about 26 µM;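 further: cells exposed to compound for 48 hours before readout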). As to conditions: JHH-DIPG-1 glioma viability, CellTiter-Glo ATP luminescence.
The nature of assay [9]: sensitizers of A549 cells to miR-34 induction, primary screen, imaging, A549 dox-inducible miR-34, nuclei and caspase counts (AID 1347080;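 active means compounds whose cell count with miR-34 switched on is under 0.7 times the count with it off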). As to conditions: A549 miR-34 inducible, Hoechst nuclei count, 48 h.
Assay [10] is described as follows: modifiers of HSF1 nuclear foci, imaging, Selleck Cancer Library (AID 1347162; in the data active means plate-normalised HSF1 focus index below about 0.46). As to conditions: human cells, at 10 µM; SSMD: measured here: HSF1 foci SSMD mean; cell count: measured here: cell number; plate-normalised HSF1 focus index: stronger effect = lower value.
The nature of assay [11]: survival rescue of mitochondrial mutant cells in low glucose, primary screen, MELAS cybrids, Rieske KO mouse fibroblasts, CellTiter-Glo (AID 1508586;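 active means mean z-score across replicates of 1.96 or higher in either the MELAS or the Rieske mutant cell line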;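 further: z relative to plate mean and SD of compound and empty wells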).
Assay [12] in a line: LFS_MB_P medulloblastoma growth inhibition, cell-based, chromothripsis tumors, cisplatin or BGB combos (AID 1671449).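 Further: cells exposed for 96 hours; 0% = vehicle DMSO and 100% = killing by high DMSO.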 The note with it: LFS_MB_P medulloblastoma cells.
A short description of assay [13]: HDN33 neuroblastoma growth inhibition, cell-based, chromothripsis tumors, cisplatin or BGB combos (AID 1671450).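 Further: cells exposed to compound for four days; 0% = vehicle DMSO and 100% = cell killing by high DMSO.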 The note with it: HDN33 neuroblastoma cells, stronger effect = higher value.
A short description of assay [14]: ICB984 medulloblastoma cell growth inhibition, synergistic combos for chromothripsis tumors, cisplatin or BGB combos (AID 1671451; call rule not given here;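 further: cells exposed for 96 hours before readout; 0% = vehicle DMSO and 100% = killing by high DMSO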). The note with it: ICB984 medulloblastoma cells, drug combinations, stronger effect = higher value.
Assay [15] is described as follows: HTB85 osteosarcoma cell growth inhibition, synergistic combos for chromothripsis tumors, BGB or cisplatin IC20 combos (AID 1671453).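 Further: cells exposed for 96 hours before readout; 0% = vehicle DMSO and 100% = high DMSO killing control.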 As to conditions: HTB85 osteosarcoma cells, drug combinations, stronger effect = higher value.
Assay [16] can be described thus: MDA-MB-436 breast carcinoma cell growth inhibition, synergistic combos for chromothripsis tumors, BGB or cisplatin combos (AID 1671458; call rule not given here;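 further: cells exposed for 96 hours; 0% = vehicle DMSO and 100% = killing by high DMSO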). The note with it: MDA-MB-436 breast carcinoma growth inhibition, drug combinations, stronger effect = higher value.
Assay [17] can be described thus: growth inhibition of BT084 medulloblastoma cells, cell-based, ICGC_MB145, cisplatin and BGB IC40 combos (AID 1671461).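 Further: cells exposed to drugs for 96 hours; 0% = vehicle DMSO and 100% = high DMSO full killing control.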 The note with it: drug combinations, stronger effect = higher value.
The nature of assay [18]: growth inhibition of RCMB18 medulloblastoma cells, cell-based, cisplatin and BGB IC40 combos (AID 1671462).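 Further: cells exposed to compound for four days.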 The note with it: stronger effect = higher value.
Assay [19] in a line: growth inhibition of CRL1545 osteosarcoma cells, cell-based, cisplatin and BGB IC20 combos (AID 1671464).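 Further: cells exposed to compound for 96 hours before readout; 0% = vehicle DMSO and 100% = high DMSO killing control.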 As to conditions: stronger effect = higher value.
Setting [20] is: stronger effect = lower value, cell number ratio, induced over uninduced.
The mark [21] stands for this setting: measured here: relative caspase fold change +Dox/-Dox.
[22] abbreviates: measured here: total cells with miR-34 induction, stronger effect = lower value.
[23] abbreviates: measured here: total cells without miR-34 induction.
Setting [24] is: measured here: with BGB IC20 combination, at 0.5 µM.
Where [25] appears, read: measured here: with cisplatin IC20 combination, at 0.5 µM.

SMILES strings stand for the structures. Where “and” joins values, the source holds several entries; their conditions need not be identical. Identical values can stand only once. Inconclusive results are not listed. Calls of active or inactive are those of the source. Unless noted, no stated cut-off is given here; in the data, active means inhibition above about 80%; inactive means the rest.

Take `CNC(=O)c1ccc(-c2cnc3ncc(Cc4ccc5ncccc5c4)n3n2)cc1F`: the compound was classed as inactive in assay [1], in assay [2], in assay [3], in [4], in assay [5] and in assay [6]. Moreover, in [7], the compound was called inactive.
As for `CCN(CC)CCn1c(=O)c(Cc2ccc(OC)cc2)nc2ccccc21`, the compound was classed as inactive in [1], in [2], in [3], in assay [4], in [5] and in [6]. For the same compound, the compound was classed as inactive in [8] and in [7]. The fold change in [9] (setting [20]) is 0.991 (inactive); in [9] (setting [21]), 1.5. Also, the figures for the cell count in [9] (setting [22]) and in assay [9] (setting [23]) were 9100 and 9170, respectively.
As for `CO[C@H]1/C=C/O[C@@]2(C)Oc3c(C)c(O)c4c(O)c(c5c(c4c3C2=O)=NC2(CCN(CC(C)C)CC2)N=5)NC(=O)/C(C)=C/C=C/[C@H](C)[C@H](O)[C@@H](C)[C@@H](O)[C@@H](C)[C@H](OC(C)=O)[C@@H]1C`, the compound was called inactive in assay [1], in assay [2], in [3] and in [4].
Regarding `Nc1ccccc1NC(=O)c1ccc(CNC(=O)OCc2cccnc2)cc1`, the half-maximal activity concentration (AC50) in assay [1] is 14.8 µM (active); in assay [2], 4.69 µM (active); in [3] it was 1.32 µM (active); in assay [4], 3.32 µM (active); in [5], 2.35 µM (active); in assay [6], 3.72 µM (active). The concentration at half-maximal activity (AC50) in [8] is 2.95 µM (active). In addition, the IC50 in assay [7] was 5.25 µM (active). For the same compound, the fold change is 0.935 (inactive) and 1.04 (inactive) in [9] (setting [20]); 1.69 and 0.81 in [9] (setting [21]). For the same compound, the cell count is 3300 and 2250 in assay [9] (setting [22]); 3530 and 2180 in assay [9] (setting [23]); 6960 in assay [10]. In addition, in assay [10], the SSMD is 2.19. Also, in assay [10], the plate-normalised HSF1 focus index is 1.11 (inactive). The z-score in [11] (MELAS cybrid survival, CellTiter-Glo 48 h, stronger effect = higher value) was -0.681 (inactive); in assay [11] (Rieske KO mouse fibroblast survival, CellTiter-Glo 72 h), -1.12. Further, the inhibition in [12] (at 0.5 µM, stronger effect = higher value) is 20.5% (inactive) and 31.3% (inactive); in assay [12] (measured here: combination with BGB IC20, at 0.005 µM), 9.17% and -14%; in [12] (measured here: combination with BGB IC40, at 0.005 µM) it was -20.6% and -27.1%; in [12] (measured here: combination with BGB IC40, at 0.05 µM), -4.42% and -24.6%; in [12] (measured here: combination with cisplatin, at 0.5 µM, stronger effect = higher value), 46.4% and 85.2%; in assay [12] (measured here: combination with cisplatin, at 5 µM, stronger effect = higher value), 118% and 115%. Moreover, the inhibition is 97.1% and 92.4% in assay [13] (BGB combo, at 5 µM); 44% (inactive) and 41% (inactive) in assay [13] (at 0.5 µM); 99.7% and 97% in [13] (cisplatin combo, at 5 µM); 39.9% and 34.6% in assay [13] (setting [24]); 48.7% and 57.6% in [13] (setting [25]); 99.3% and 93.9% in [13] (single agent, at 5 µM). For the same compound, the inhibition is 36.5% and 11% in assay [14] (BGB IC20 combo, at 0.005 µM); 24.4% and 20.7% in assay [14] (BGB IC40 combo, at 0.005 µM); 97.8% and 93% in assay [14] (BGB IC40 combo, at 0.05 µM); -31.6% (inactive) and -19.6% (inactive) in [14] (at 0.5 µM); 97.7% and 92.8% in [14] (cisplatin combo, at 0.05 µM); -49.4% and -14.7% in assay [14] (cisplatin combo, at 0.5 µM). Besides, the inhibition in [14] (cisplatin combo, at 5 µM) is 10.2% and -21.6%; in assay [14] (measured here: 5 uM single agent, at 5 µM), 20% and -23%; in [15] (at 0.5 µM), 57.3% (inactive) and 32.6% (inactive); in [15] (measured here: with BGB IC20, at 0.5 µM), 48% and 25.2%; in assay [15] (measured here: with BGB IC20, at 5 µM), 97.7% and 98.3%; in [15] (measured here: with cisplatin IC20, at 0.5 µM), 80.3% and 42.5%. In addition, the inhibition in assay [15] (measured here: with cisplatin IC20, at 5 µM) is 99.8% and 98.9%; in [15] (single agent, at 5 µM) it was 99.3% and 97.6%; in assay [16] (at 0.5 µM) it was 18.4% (inactive) and 2.92% (inactive); in [16] (measured here: BGB combination, at 0.5 µM) it was 16.3% and -2.7%; in assay [16] (measured here: BGB combination, at 5 µM), 55.1% and 44.4%; in [16] (measured here: cisplatin combination, at 0.5 µM), 15.5% and -5.2%. The inhibition in assay [16] (measured here: cisplatin combination, at 5 µM) is 49.1% and 36.5%; in assay [17] (at 0.5 µM) it was 46.5% (inactive) and 28.3% (inactive); in assay [17] (cisplatin combination, at 0.5 µM), 67% and 52.4%; in [17] (cisplatin combination, at 5 µM), 97.3% and 96.5%; in [17] (measured here: BGB IC40 combination 0.05 uM, at 0.05 µM), 51.3% and 7.15%; in assay [17] (single agent, at 5 µM), 87.5% and 72.2%. Further, the inhibition in [18] (at 0.5 µM) was 49.1% (inactive) and 37.1% (inactive); in [18] (cisplatin combo, at 5 µM) it was 94.3% and 95%; in assay [18] (measured here: BGB IC40 combination, at 0.05 µM), 11.6% and 4.4%; in assay [18] (measured here: combination with cisplatin, at 0.5 µM), 71.2% and 58%; in [18] (single agent, at 5 µM), 95.5% and 86.6%; in assay [19] (at 0.5 µM) it was 74.5% (inactive) and 39.4% (inactive). For the same compound, the inhibition in assay [19] (setting [24]) was 71.4% and 25.4%; in [19] (setting [25]) it was 76.1% and 45.2%; in assay [19] (single agent, at 0.05 µM) it was 28.6% and -12.8%; in [19] (single agent, at 5 µM), 73.7% and 44.8%.
